According to ChEMBL document CHEMBL1961873, “Compounds: GSK PKIS; Assays: Nanosyn kinase panel” (2012):
Values joined by “and” are separate entries in the source; they are usually repeats but may differ in a detail not shown here. Equal entries are not always repeated.

Assays:
[1] = tested on: Epidermal growth factor receptor (Homo sapiens), P00533 [T790M]; details: at 1 µM
[2] = tested on: Epidermal growth factor receptor (Homo sapiens), P00533 [L858R,T790M]; details: at 0.1 µM
[3] = tested on: Epidermal growth factor receptor (Homo sapiens), P00533 [L858R,T790M]; details: at 1 µM
[4] = target: Ephrin type-A receptor 2 (Homo sapiens) (UniProt P29317); details: at 0.1 µM
Chain of Ephrin type-A receptor 2 (Homo sapiens) (P29317 whole entry): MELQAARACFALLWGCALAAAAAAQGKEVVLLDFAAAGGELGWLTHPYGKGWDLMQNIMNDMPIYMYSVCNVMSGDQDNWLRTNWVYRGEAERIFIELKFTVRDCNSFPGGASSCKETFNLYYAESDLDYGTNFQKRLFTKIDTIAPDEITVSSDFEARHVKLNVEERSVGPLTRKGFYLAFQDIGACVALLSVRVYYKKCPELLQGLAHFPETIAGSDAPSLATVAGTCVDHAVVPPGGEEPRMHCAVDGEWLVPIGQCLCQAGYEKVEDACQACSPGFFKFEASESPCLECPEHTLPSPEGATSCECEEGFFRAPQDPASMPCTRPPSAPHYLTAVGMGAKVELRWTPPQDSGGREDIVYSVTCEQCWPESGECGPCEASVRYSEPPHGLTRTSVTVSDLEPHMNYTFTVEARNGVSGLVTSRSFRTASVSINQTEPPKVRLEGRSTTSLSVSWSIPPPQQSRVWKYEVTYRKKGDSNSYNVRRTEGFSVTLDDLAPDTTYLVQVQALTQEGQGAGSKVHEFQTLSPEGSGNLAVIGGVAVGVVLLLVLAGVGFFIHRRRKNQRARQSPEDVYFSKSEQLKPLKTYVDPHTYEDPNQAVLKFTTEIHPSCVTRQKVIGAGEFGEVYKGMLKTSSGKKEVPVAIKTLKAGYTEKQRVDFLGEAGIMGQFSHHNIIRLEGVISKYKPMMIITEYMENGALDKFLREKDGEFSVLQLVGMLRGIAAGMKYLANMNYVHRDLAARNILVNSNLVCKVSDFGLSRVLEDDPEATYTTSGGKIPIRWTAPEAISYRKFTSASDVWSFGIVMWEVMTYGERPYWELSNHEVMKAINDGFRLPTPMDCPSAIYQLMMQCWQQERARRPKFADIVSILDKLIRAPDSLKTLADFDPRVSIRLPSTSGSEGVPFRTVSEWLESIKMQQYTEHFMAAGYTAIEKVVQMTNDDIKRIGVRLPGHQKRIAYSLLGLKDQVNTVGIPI

[5] = target: Ephrin type-A receptor 2 (Homo sapiens) (UniProt P29317); details: at 1 µM
[6] = target: T1, Ephrin type-A receptor 3 (Homo sapiens) (UniProt P29320); details: at 0.1 µM
T1 sequence (whole entry): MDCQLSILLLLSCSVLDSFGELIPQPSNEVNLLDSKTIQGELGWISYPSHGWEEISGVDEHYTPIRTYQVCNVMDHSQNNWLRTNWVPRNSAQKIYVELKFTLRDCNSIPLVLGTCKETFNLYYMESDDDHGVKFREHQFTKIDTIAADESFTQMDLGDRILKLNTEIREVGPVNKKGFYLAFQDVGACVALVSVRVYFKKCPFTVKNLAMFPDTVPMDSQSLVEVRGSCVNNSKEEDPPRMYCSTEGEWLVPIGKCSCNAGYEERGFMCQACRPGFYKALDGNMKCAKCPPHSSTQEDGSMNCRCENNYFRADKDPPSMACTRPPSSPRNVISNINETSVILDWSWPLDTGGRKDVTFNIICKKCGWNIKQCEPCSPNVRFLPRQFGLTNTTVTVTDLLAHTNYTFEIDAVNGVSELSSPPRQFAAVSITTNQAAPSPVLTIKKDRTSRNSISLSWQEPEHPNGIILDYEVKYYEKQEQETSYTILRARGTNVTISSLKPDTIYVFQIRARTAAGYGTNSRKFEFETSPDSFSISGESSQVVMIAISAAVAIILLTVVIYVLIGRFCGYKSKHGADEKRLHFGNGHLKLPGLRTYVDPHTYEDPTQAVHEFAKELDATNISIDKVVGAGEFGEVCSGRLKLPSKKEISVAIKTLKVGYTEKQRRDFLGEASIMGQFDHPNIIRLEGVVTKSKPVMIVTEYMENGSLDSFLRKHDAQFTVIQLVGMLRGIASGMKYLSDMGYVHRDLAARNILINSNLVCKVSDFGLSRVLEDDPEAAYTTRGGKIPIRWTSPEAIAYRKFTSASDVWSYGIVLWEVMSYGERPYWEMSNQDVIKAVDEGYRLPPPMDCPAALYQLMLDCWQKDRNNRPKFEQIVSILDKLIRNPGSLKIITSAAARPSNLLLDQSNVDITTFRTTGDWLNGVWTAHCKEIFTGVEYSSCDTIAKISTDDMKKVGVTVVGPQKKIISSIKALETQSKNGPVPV

[7] = target: T1, Ephrin type-A receptor 3 (Homo sapiens); details: at 1 µM
[8] = target: Ephrin type-A receptor 4 (Homo sapiens) (UniProt P54764); details: at 0.1 µM
[9] = target: Ephrin type-A receptor 4 (Homo sapiens) (UniProt P54764); details: at 1 µM
[10] = target: T2, Ephrin type-B receptor 2 (Homo sapiens) (UniProt P29323); details: at 0.1 µM
T2 sequence (whole entry): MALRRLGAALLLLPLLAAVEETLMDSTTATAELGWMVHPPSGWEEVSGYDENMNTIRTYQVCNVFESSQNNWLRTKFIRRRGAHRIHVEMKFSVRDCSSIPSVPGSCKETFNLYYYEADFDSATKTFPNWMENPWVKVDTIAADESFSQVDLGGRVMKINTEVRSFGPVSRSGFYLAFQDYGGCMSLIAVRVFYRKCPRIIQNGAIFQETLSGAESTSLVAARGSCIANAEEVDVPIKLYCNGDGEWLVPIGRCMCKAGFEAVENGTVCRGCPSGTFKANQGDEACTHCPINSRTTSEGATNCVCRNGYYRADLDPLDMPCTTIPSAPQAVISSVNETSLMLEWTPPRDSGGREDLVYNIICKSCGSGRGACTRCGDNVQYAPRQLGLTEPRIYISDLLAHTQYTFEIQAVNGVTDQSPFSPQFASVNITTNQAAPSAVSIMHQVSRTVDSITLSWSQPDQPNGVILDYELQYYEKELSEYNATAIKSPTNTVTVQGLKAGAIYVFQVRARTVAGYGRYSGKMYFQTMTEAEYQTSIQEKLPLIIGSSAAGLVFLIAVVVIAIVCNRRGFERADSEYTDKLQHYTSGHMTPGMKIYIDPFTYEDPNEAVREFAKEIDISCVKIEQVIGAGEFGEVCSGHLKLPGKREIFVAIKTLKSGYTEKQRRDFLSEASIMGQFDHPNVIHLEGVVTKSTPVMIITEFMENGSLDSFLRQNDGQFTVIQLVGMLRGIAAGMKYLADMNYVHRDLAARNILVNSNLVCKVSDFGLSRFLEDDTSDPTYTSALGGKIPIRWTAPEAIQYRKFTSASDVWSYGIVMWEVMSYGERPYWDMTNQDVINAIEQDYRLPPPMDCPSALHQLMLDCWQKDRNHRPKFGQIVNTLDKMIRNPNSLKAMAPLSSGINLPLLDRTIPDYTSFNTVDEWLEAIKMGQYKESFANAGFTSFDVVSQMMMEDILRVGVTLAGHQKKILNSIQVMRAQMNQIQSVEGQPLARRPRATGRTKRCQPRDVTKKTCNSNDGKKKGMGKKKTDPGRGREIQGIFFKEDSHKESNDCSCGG

[11] = target: T2, Ephrin type-B receptor 2 (Homo sapiens); details: at 1 µM
[12] = target: T3, Ephrin type-B receptor 3 (Homo sapiens) (UniProt P54753); details: at 0.1 µM
T3 sequence (whole entry): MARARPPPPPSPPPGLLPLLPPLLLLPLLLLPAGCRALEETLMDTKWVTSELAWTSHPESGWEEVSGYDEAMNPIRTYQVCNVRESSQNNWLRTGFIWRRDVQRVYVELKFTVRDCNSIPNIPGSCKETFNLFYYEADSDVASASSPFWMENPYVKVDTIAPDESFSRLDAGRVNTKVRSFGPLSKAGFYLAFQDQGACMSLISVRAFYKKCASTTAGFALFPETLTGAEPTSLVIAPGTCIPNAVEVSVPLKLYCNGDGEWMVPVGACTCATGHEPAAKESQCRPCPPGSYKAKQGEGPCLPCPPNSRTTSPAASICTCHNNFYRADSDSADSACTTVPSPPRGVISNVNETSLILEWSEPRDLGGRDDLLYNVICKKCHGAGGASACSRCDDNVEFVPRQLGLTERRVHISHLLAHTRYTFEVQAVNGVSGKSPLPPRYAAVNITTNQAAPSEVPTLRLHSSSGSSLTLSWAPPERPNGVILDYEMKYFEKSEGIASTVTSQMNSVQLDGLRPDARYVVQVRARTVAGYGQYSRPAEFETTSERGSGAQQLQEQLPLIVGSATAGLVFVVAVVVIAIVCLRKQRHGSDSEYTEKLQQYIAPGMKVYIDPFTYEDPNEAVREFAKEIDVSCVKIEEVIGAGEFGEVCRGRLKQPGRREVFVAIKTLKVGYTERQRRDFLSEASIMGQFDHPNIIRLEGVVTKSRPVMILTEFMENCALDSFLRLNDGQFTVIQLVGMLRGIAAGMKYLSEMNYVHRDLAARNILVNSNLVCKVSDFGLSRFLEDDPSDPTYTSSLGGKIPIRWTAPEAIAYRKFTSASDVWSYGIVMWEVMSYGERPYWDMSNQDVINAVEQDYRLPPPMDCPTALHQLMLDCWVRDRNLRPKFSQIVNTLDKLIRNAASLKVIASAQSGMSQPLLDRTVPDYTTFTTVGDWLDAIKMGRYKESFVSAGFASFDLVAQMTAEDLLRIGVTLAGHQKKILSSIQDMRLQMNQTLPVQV

[13] = target: T3, Ephrin type-B receptor 3 (Homo sapiens); details: at 1 µM
[14] = target: T4, Ephrin type-B receptor 4 (Homo sapiens) (UniProt P54760); details: at 0.1 µM
T4 sequence (whole entry): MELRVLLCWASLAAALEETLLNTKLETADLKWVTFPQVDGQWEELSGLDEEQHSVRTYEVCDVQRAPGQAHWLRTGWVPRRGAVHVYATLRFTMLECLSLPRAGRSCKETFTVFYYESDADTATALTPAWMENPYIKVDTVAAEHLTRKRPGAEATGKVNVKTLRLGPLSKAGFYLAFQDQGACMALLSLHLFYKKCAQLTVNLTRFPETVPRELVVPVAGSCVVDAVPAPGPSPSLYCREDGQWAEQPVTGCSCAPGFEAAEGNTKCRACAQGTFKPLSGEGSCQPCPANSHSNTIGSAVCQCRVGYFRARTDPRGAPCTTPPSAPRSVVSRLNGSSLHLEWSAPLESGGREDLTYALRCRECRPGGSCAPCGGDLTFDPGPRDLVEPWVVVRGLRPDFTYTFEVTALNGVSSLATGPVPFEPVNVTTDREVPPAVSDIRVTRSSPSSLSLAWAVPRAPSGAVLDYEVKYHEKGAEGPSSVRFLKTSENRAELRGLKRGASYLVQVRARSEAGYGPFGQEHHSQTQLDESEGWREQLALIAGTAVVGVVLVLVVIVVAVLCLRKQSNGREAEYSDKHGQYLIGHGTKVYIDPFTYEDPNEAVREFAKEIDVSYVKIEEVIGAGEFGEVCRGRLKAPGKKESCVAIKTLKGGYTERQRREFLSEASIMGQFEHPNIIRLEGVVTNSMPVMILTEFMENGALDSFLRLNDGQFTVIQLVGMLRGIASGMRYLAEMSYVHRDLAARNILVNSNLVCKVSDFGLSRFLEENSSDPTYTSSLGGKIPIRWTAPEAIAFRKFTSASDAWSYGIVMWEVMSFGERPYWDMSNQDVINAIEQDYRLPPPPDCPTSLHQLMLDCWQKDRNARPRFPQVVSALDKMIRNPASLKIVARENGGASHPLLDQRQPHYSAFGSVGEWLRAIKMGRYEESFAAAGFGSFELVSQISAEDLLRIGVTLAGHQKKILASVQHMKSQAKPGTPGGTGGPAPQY

[15] = target: T4, Ephrin type-B receptor 4 (Homo sapiens); details: at 1 µM
[16] = target: Receptor tyrosine-protein kinase erbB-2 (Homo sapiens) (UniProt P04626); details: at 0.1 µM
Chain of Receptor tyrosine-protein kinase erbB-2 (Homo sapiens) (P04626 whole entry): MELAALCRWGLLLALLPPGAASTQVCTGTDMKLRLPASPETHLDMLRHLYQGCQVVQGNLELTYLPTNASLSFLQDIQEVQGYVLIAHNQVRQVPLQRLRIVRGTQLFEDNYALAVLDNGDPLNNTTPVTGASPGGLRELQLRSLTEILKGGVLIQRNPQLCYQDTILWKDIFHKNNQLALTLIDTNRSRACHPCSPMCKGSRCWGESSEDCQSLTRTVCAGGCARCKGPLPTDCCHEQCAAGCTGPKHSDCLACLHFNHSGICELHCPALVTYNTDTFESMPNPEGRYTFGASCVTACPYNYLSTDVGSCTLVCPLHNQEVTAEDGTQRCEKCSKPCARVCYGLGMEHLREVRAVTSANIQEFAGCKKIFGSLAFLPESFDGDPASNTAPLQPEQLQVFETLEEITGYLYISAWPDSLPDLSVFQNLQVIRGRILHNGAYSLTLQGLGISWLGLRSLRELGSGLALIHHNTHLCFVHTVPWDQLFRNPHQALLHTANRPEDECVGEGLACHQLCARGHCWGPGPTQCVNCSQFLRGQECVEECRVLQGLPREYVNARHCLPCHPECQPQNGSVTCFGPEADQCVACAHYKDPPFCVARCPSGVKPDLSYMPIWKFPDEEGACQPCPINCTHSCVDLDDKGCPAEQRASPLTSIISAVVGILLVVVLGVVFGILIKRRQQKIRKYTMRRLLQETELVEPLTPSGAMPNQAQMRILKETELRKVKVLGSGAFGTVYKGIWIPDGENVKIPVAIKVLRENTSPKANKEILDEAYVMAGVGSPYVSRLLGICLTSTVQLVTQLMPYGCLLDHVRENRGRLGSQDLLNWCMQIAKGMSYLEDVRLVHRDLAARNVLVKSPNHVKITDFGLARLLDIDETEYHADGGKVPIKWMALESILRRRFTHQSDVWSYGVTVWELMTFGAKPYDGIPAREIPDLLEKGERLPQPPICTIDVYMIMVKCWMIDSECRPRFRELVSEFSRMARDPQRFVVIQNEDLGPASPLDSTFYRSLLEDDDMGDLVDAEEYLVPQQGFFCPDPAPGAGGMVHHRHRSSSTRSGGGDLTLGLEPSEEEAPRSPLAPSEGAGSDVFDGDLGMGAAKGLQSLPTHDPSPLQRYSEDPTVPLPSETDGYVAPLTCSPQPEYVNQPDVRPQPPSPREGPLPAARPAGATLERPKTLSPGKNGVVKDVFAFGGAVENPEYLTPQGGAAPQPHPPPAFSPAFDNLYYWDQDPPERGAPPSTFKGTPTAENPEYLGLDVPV

[17] = target: Receptor tyrosine-protein kinase erbB-2 (Homo sapiens) (UniProt P04626); details: at 1 µM
[18] = target: Receptor tyrosine-protein kinase erbB-4 (Homo sapiens) (UniProt Q15303); details: at 0.1 µM
Chain of Receptor tyrosine-protein kinase erbB-4 (Homo sapiens) (Q15303 whole entry): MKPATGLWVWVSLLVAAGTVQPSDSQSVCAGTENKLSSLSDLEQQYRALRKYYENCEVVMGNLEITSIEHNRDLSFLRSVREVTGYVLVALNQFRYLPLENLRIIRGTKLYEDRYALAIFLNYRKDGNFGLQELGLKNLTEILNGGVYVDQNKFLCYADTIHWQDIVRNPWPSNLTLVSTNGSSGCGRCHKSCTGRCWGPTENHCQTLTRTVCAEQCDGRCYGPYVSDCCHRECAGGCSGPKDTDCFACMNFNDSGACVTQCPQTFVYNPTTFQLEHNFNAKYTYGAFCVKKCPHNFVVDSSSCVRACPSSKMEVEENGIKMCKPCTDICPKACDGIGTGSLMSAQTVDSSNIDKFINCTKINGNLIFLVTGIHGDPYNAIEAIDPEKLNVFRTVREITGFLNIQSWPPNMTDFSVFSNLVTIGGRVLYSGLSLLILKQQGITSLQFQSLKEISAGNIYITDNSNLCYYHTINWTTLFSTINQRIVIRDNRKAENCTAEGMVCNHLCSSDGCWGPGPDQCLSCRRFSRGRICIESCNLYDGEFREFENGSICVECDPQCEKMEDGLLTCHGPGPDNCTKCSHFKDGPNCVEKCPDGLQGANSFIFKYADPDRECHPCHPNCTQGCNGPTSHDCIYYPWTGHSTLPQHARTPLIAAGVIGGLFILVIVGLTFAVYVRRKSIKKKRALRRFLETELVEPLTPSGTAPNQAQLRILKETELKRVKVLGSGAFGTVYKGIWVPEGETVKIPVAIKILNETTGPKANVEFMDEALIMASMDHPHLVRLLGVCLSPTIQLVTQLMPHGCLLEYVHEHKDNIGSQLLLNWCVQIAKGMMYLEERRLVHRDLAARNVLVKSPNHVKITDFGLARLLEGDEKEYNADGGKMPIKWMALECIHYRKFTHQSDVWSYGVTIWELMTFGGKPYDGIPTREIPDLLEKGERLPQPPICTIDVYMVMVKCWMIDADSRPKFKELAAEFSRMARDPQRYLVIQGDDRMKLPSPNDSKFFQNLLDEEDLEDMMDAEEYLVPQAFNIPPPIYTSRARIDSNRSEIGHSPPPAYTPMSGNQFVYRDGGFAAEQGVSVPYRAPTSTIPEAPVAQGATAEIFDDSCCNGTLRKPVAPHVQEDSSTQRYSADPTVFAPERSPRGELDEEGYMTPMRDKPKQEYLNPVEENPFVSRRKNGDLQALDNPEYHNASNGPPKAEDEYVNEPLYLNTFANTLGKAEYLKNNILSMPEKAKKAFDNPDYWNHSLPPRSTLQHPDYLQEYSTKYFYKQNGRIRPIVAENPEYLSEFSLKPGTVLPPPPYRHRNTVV

[19] = target: Receptor tyrosine-protein kinase erbB-4 (Homo sapiens) (UniProt Q15303); details: at 1 µM
[20] = target: Tyrosine-protein kinase Fer (Homo sapiens) (UniProt P16591); details: at 0.1 µM;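 note: reported figures are averaged percent inhibition of FER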

Chain of Epidermal growth factor receptor (Homo sapiens), P00533 [T790M] (P00533 whole entry T790M): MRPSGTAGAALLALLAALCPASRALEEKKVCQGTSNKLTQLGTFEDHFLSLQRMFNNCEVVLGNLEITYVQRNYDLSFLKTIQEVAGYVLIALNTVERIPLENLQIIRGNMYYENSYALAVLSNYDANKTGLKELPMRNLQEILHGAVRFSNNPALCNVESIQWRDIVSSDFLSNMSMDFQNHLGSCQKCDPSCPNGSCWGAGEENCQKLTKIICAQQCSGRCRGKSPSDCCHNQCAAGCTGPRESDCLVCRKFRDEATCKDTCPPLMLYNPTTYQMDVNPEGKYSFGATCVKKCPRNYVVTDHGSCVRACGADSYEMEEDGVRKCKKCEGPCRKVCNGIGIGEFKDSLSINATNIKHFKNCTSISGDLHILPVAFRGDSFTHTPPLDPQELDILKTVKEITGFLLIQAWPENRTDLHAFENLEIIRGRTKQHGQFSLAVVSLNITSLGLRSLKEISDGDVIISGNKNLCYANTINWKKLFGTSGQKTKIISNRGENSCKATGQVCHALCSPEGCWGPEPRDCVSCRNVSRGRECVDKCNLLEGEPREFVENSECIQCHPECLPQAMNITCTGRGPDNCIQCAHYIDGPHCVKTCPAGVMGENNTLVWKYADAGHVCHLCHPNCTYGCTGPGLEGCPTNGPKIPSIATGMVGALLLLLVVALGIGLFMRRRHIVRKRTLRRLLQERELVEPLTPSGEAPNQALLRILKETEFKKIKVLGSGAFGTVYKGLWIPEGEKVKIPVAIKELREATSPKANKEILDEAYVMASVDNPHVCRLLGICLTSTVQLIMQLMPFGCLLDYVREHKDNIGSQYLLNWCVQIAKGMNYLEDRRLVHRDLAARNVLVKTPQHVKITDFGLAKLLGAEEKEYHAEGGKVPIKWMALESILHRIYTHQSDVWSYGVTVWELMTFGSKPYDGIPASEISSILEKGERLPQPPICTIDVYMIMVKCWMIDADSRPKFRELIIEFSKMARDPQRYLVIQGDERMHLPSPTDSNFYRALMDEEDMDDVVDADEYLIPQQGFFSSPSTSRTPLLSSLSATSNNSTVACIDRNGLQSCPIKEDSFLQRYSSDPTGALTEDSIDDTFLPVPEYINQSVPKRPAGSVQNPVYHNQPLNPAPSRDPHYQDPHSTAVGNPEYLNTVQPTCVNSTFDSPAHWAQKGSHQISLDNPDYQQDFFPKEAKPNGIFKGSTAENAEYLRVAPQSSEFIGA

| Structure (SMILES) | inhibition [1] | inhibition [2] | inhibition [3] | inhibition [4] | inhibition [5] | inhibition [6] | inhibition [7] | inhibition [8] | inhibition [9] | inhibition [10] | inhibition [11] | inhibition [12] | inhibition [13] | inhibition [14] | inhibition [15] | inhibition [16] | inhibition [17] | inhibition [18] | inhibition [19] | inhibition [20] |
| --- | --- | --- | --- | --- | --- | --- | --- | --- | --- | --- | --- | --- | --- | --- | --- | --- | --- | --- | --- | --- |
| CN(c1ccc(NC(=O)NCCN2CCOCC2)cc1)c1ccnc(Nc2ccc(CS(C)(=O)=O)cc2)n1 | 4.33% | 0.85% | 2.57% | 2.23% | 2.79% | 4.27% | 5.54% | 8.57% | 19.6% | 6.47% | 17.1% | 3.86% | 4.14% | 2.27% | 3.53% | 1.62% | 4.12% | 6.8% | 4.94% | 3.77% |
| c1ccc(-c2n[nH]cc2-c2ccnc(-c3ccc(OCCn4ccnc4)cc3)c2)nc1 | 0.85% | -0.66% | 2.87% | -2.85% | -3.04% | -1.82% | 0.58% | 0.18% | 0.69% | -0.16% | 0.77% | 1.4% | -0.01% | 0.04% | -0.88% | 0.33% | -1.51% | -1.46% | 3.39% | 1.51% |
| COc1c(C(N)=O)cc(-c2ccc(Cl)cc2)cc1-c1ccc(S(N)(=O)=O)cc1 | 3.77% | -1.73% | 0.63% | 1.79% | 1.53% | 3.06% | 4.11% | 8.42% | 10.1% | 8.67% | 8.13% | 1.93% | 4.65% | 5.71% | 3.61% | 1.74% | 4.75% | 7.58% | 12.9% | 0.34% |
| CS(=O)(=O)CCNCc1ccc(-c2ccc3ncnc(Nc4ccc(OCc5cccc(C(F)(F)F)c5)cc4)c3c2)o1 | 1.6% | 0.98% | 3.77% | 0.34% | 0.55% | 2.95% | 2.34% | 6.4% | 8.61% | 7.05% | 6.28% | 3.02% | 3.57% | 0.6% | 2.19% | 4.88% | 3.5% | 7.3% | 28.5% | -1.96% |
| Nc1nonc1-c1nc2cnccc2n1C1CC1 | 0.41% and 1.8% | 0.14% and 3.74% | 5.5% and 7.11% | 1.3% and -6.99% | 0.04% and -7.28% | 3.71% and -1.91% | 3.7% and -1.81% | 6.99% and 5.79% | 5.96% and 2.69% | 10.5% and 2.91% | 14.2% and 3.79% | 5.08% and 1.12% | 6.13% and -2.08% | 2.51% and -2.43% | 1.45% and -3.41% | 1.64% and 0.4% | -1.67% and -0.01% | 1.55% and 2.22% | 6.98% and 0.35% | 2% and 1.26% |
| c1cnn2ncc(-c3ccnc(NCCCN4CCOCC4)n3)c2c1 | 1.66% | -1.49% | 0.81% | -0.74% | -1.53% | 2.9% | 6.16% | 10% | 5.87% | 6.81% | 9.04% | 6.96% | 3.37% | 1.21% | 1.07% | 1.75% | -0.02% | 8.02% | 8.49% | 0.82% |
| CS(=O)(=O)CCNCc1ccoc1-c1ccc2ncnc(Nc3ccc(OCc4ccccc4)cc3)c2c1 | 4.58% | -0.19% | -0.52% | -2.48% | -2.19% | 0.44% | 2.32% | 4.33% | 6.25% | 4.8% | 7.96% | 3.15% | 2.98% | 0.88% | 1.51% | 3.25% | 50.9% | 32.3% | 79.9% | -0.1% |
